Test results reported in PubChem BioAssay (NCI).
The panel holds about 79,000 compounds, 15% with a hit somewhere; the sample as a whole holds those more often. Calls of active or inactive are those of the source. Cut-off read from the data, not from the text of the source: active = growth inhibition above about 70%; inactive = the rest.

What was measured:
[1] = NCI Yeast Anticancer Drug Screen. Data for the rad50 strain (AID 155);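 note: 0% = growth of vehicle-only cultures of the same strain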; details: S. cerevisiae rad50 strain growth inhibition; at 50.0 µM; hits give high values
Outline: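 DNA repair mutant yeast, compound exposure, growth read-out; inhibition is taken relative to vehicle.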

[2] = NCI Yeast Anticancer Drug Screen. Data for the mec2-1 strain (AID 157); details: S. cerevisiae mec2-1 strain, at 50.0 µM, hits give high values
Outline: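 Cells of the genetically defined mec2-1 yeast strain are incubated with test compound. Inhibition of growth is calculated against vehicle-treated controls.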

[3] = NCI Yeast Anticancer Drug Screen. Data for the sgs1 mgt1 strain (AID 161);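 note: 0% = growth of cultures given vehicle only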; details: S. cerevisiae sgs1 mgt1 strain, at 50.0 µM, hits give high values
Outline: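 Inhibition of yeast growth, normalised to vehicle-treated controls, is reported for a strain bearing genetic alterations in DNA damage repair.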

[4] = NCI Yeast Anticancer Drug Screen. Data for the cln2 rad14 strain (AID 165);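 note: 0% = growth equal to vehicle treated cultures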; details: S. cerevisiae cln2 rad14 strain, at 50.0 µM, hits give high values
Outline: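 The screen exposed genetically defined yeast (cln2 rad14) to test compounds and scored growth inhibition relative to vehicle-treated controls.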

[5] = NCI Yeast Anticancer Drug Screen. Data for the bub3 strain (AID 167); details: S. cerevisiae bub3 mutant strain, at 50.0 µM, hits give high values
Outline: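 In this screen, a yeast mutant lacking normal mitotic checkpoint function is challenged with compound. Relative growth versus vehicle gives the inhibition value.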

[6] = NCI Yeast Anticancer Drug Screen. Data for the mlh1 rad18 strain (AID 175); details: S. cerevisiae mlh1 rad18 strain growth inhibition; at 50.0 µM; hits give high values
Outline: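 Compound-treated yeast growth, normalised to vehicle controls. Strain bears defined DNA repair mutations.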

Measured: growth inhibition

S=C(NCc1ccncc1)Nc1ccccc1Cl
inactive: [1] 2.75% | [2] -0.5% | [3] -4.7% | [4] 12.7% | [5] 6.1% | [6] 9.55%

CCOC(=O)N(c1ccccc1)c1ccccc1
inactive: [1] -11.3% | [2] -18.8% | [3] 18.7% | [4] 5.65% | [5] 5% | [6] 15.2%

CC(=O)Nc1cc(C)c(C)cc1[N+](=O)[O-]
inactive: [1] -2.5% | [2] -16.6% | [3] -9.45% | [4] 3.3% | [5] -27.1% | [6] -11.7%

C[N+](C)(CCNc1ccc(NCC[N+](C)(C)Cc2ccc([N+](=O)[O-])cc2)c2c1C(=O)c1c(O)ccc(O)c1C2=O)Cc1ccc([N+](=O)[O-])cc1
active: [1] 72.2% | [2] 84.6% | [3] 77.9% | [4] 78.1% | [5] 76.7% | [6] 76.8%

CCN(CC)CCCC(C)Nc1c2ccc(Cl)cc2nc2c(Cl)cc(Cl)cc12 (stereo unspecified)
inactive: [1] -8.55% | [2] 4.75% | [3] 2.5% | [4] 23.6% | [5] 28.3% | [6] -8.85%

CNc1n[nH]c(-c2ccccc2)n1
inactive: [1] 4.85% | [2] -17.5% | [3] 11.8% | [4] 11.9% | [5] 1.15% | [6] 1.8%

COc1cc2c(c3oc(=O)cc(CCC(=O)O)c13)C1CC(=O)OC1O2 (stereo unspecified)
inactive: [1] 3.75% | [2] -16.6% | [3] -9.15% | [4] 1% | [5] -10.7% | [6] 10.8%

c1ccc(-c2cc[n+]3c4c2ccc2c(-c5ccccc5)cc[n+](c24)CC3)cc1
inactive: [2] 51.5% | [5] 25.8%
active: [1] 78.5% | [3] 89.6% | [4] 73.8% | [6] 87.2%

CCOC(=O)C1CSC(N)=N1 (stereo unspecified)
inactive: [1] 4.45% | [2] -38.9% | [3] -11.8% | [4] -29.4% | [5] 5.65% | [6] -7.8%

Nc1ncnc2oc(-c3ccccc3)nc12
inactive: [1] 1.3% | [2] -0.85% | [3] -6.35% | [4] -40% | [5] -4.25% | [6] 13.7%

CC1([N+](=O)[O-])C(=O)C2(N3CCCC3)CCCC2C1c1ccccc1 (stereo unspecified)
inactive: [1] 0.5% | [2] 8.4% | [3] -10.9% | [4] -2.25% | [5] 8.3% | [6] -9.35%

COc1cc(C=O)ccc1OC(C)=O
inactive: [1] -33.3% | [2] -15.3% | [3] -35.9% | [4] -31.4% | [5] -10.6% | [6] -24.3%

O=C(Nc1ccc(C(F)(F)F)cc1)NC(F)(F)F
inactive: [1] -61.1% | [2] -6.7% | [3] -38.1% | [4] -16.6% | [5] -3.65% | [6] -46.3%

O=C1CC(N2C(=O)C3C4CCC(O4)C3C2=O)C(=O)N1 (stereo unspecified)
inactive: [1] 2.45% | [2] 18.2% | [3] 1.3% | [4] -0.6% | [5] 7.95% | [6] 6.45%

O=C(c1ccccc1)N(C(=O)c1ccccc1)c1cccc[n+]1[O-]
inactive: [1] 4.4% | [2] -2.25% | [3] -1.75% | [4] -12.2% | [5] -10.2% | [6] -4%

[Cl][Pt+2][Cl].[NH-]C1CCCCC1C1CCCCC1[NH-] (stereo unspecified)
inactive: [1] 14.6% | [2] -12.4% | [3] -29.2% | [4] -41.2% | [5] -29.8% | [6] -27.4%

OC1CC2c3ccccc3C1c1cccc[n+]12 (stereo unspecified)
inactive: [1] 16.2% | [2] -9.85% | [3] -4.1% | [4] -38.7% | [5] 4.65% | [6] 14.7%

Cc1ccc(S(=O)(=O)OC2C3OC(C)(C)OC3OC2C2CSC(=S=O)S2)cc1 (stereo unspecified)
inactive: [1] 31.6% | [2] -0.6% | [3] 21.8% | [4] 22.2% | [5] -3.15% | [6] 12.7%

COc1ccccc1CC(=O)O
inactive: [1] 27.9% | [2] 2.15% | [3] 16.4% | [4] 17.3% | [5] -1.85% | [6] 0.05%

c1ccc2c(c1)CCOC2
inactive: [1] -0.4% | [2] 5.9% | [3] 3.45% | [4] 6.5% | [5] 8.55% | [6] -3.1%

Oc1ccccc1CNc1ncc(Cl)cc1Cl
inactive: [1] 24.9% | [2] 16% | [3] 26.8% | [4] -5.15% | [5] 39.1% | [6] 19.4%

C[C@H](CCC(=O)NCCS(=O)(=O)O)[C@H]1CC[C@H]2[C@@H]3CC[C@@H]4C[C@H](O)CC[C@]4(C)[C@H]3CC[C@]12C
inactive: [1] 2.9% | [2] -21.1% | [3] 5.65% | [4] -9.3% | [5] -5.55% | [6] 14.8%

CC(C(N)=O)C(=O)c1ccccc1 (stereo unspecified)
inactive: [1] 9.9% | [2] -12.4% | [3] -24.3% | [4] -7.15% | [5] -21.2% | [6] 0.15%

Cc1ccc(N=N/C(=N/NC(=O)c2ccccc2)c2ccc(N(CCC#N)CCC#N)cc2C)cc1
inactive: [1] 0.85% | [2] 3.3% | [3] -9.65% | [4] -16.3% | [5] -3.25% | [6] -40%

ON=C1CCCCC1
inactive: [1] 37.9% | [2] 7.45% | [3] -1.45% | [4] -27.9% | [5] -3.15% | [6] 25.1%

O=[N+]([O-])C(C(Cl)=C(Cl)Cl)=C(n1nnc2ccccc21)n1nnc2ccccc21
inactive: [1] 40.6% | [2] 34.9% | [3] 25.3% | [4] 27.1% | [5] 19% | [6] 21.1%

COC(=O)c1nnn(-c2ccc(Cl)cc2Cl)c1N
inactive: [1] -6.35% | [2] -18% | [3] -14.6% | [4] 6.3% | [5] -19.3% | [6] 14%

CC(CCl)CC#N (stereo unspecified)
inactive: [1] -5.6% | [2] -19.1% | [3] 7.9% | [4] 13.1% | [5] -10% | [6] -1.1%

CCN(CC)Cc1ccccc1CO
inactive: [1] 3.05% | [2] 6.15% | [3] 2.2% | [4] 9.75% | [5] 9.6% | [6] 0.5%

CCCCOC(=O)Nc1ccccc1OCC
inactive: [1] 6.7% | [2] -19.8% | [3] -0.35% | [4] -48.4% | [5] -20.5% | [6] -11.2%

Clc1ccccc1CSc1cnnc(Cl)c1SCc1ccccc1Cl
inactive: [1] 28.6% | [2] 12.2% | [3] 31.6% | [4] 39.6% | [5] 5.2% | [6] 21.9%

CC(=O)NCCc1ccc2c(c1)[nH]c1ccccc12
inactive: [1] -1.9% | [2] -36% | [3] -8.75% | [4] 12.6% | [5] -17.1% | [6] -8.05%

N#CC1C=Cc2ccccc2N1C(=O)Oc1ccccc1 (stereo unspecified)
inactive: [1] 1.5% | [2] 14.3% | [3] 10.6% | [4] 18.6% | [5] -7.8% | [6] 16.6%

Cn1c(=O)c2[nH]c(SC3CCCCC3)nc2n(C)c1=O
inactive: [1] 19.2% | [2] 11.4% | [3] 18.6% | [4] 11.3% | [5] 35.8% | [6] 8.9%

NC1=NN(c2ccccc2)C(=O)C1/C(=N\NC(=O)c1cc2ccccc2cc1O)C(=O)Nc1ccc(Cl)cc1 (stereo unspecified)
inactive: [1] 40.5% | [2] 21.9% | [3] -7.4% | [4] 24.8% | [5] 22.8% | [6] 49.5%

N#C/C(=N\NC(=O)c1cccs1)c1ccccc1Cl
inactive: [1] -5.65% | [2] 1.2% | [3] 8% | [4] -33.1% | [5] 9.7% | [6] 3.45%

O=C1NC(=O)/C(=C\c2cccc(Br)c2)N1
inactive: [1] -7.95% | [2] 4.15% | [3] -12.1% | [4] 6.8% | [5] 24.5% | [6] 8.85%

CN(C)C(=O)Sc1nnc(C(C)(C)C)o1
inactive: [1] -4.35% | [2] -5.9% | [3] -7.3% | [4] -23.4% | [5] 1.7% | [6] 4.2%

COC(=O)C1C2OC(C(Br)C2Br)C1C(=O)OC (stereo unspecified)
inactive: [1] -12.1% | [2] -9.5% | [3] -1.15% | [4] -1.95% | [5] -1.65% | [6] -10.2%

Nc1c(Cl)ncnc1Nc1cccc(C(F)(F)F)c1
inactive: [1] 9.9% | [2] 38.4% | [3] 53.1% | [4] 10.1% | [5] 41.6% | [6] 66.5%

Cc1cccc(Cl)c1N=Nc1c(C)nn(C(N)=S)c1C
inactive: [1] 29.8% | [2] 8.75% | [3] 38% | [4] -33% | [5] -0.55% | [6] 17.1%
